From PubChem BioAssay
Compounds with a hit are over-represented: about 3.1% of the library has one in this group of screens.
Peg3 prom inh: Peg3 promoter activity inhibition | HeLa PEG-Prom luciferase reporter, luminescence, overnight | inhibition, % at 20 µM | 1.7% of 360,000 active;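 active = inhibition of at least 50% at 20 µM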
KKLEB tox: CF airway cell cytotoxicity counter-screen; 0.36% of 360,000 active; activity change (cytotoxicity), % at 5 µM; KKLEB CF airway cells viability, ATPlite luminescence, overnight; stronger effect = lower value; cells stimulated with P. aeruginosa culture filtrate; AID 602141;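 active = corrected activity change at or below -50% at 5 µM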
TRAIL sens C8: caspase-8 TRAIL sensitization; NB7+C8 cells + TRAIL, ATPlite viability luminescence; inhibition (viability loss, TRAIL sensitization), % at 10 µM; 1% of 360,000 active;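 active = compounds causing at least 50% loss of cell viability in the single-dose screen, relative to plate controls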
PPC-1+TRAIL kill: compounds killing PPC-1 cancer cells with TRAIL present (potentiator screen, no TRAIL-free arm); PPC-1 cells + TRAIL, ATPLite viability luminescence; cell killing (% activity), % at 4 µM or 5 µM; 0.41% of 220,000 active;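 active = cell killing above 50% in the first pass at 4 µM, then a duplicate retest at 5 µM averaging 50% or more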;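 also: plate controls were cells with TRAIL plus DMSO for no effect and medium-only wells lacking cells for full effect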
HIF-2a block: HIF-2a inhibition; 0.72% of 360,000 active; 786-0 RCC cells HIF-2a reporter, luciferase luminescence, overnight; inhibition, % at 18.8 µM;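 active = inhibition of the luminescence signal of 40% or more relative to plate controls, in a single-dose primary screen at 18.75 µM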
CF NFkB block: cystic fibrosis NF-kB activation inhibition; 0.86% of 360,000 active; KKLEB NF-kB-GFP reporter, PAF-induced, GFP fluorescence overnight; inhibition, % at 5 µM;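 active = at least 50% inhibition at 5 µM, scaled per plate between neutral and stimulator controls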;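 also: PAF is a Pseudomonas aeruginosa culture filtrate used as stimulus; plate controls were PAF-stimulated DMSO wells for no effect and unstimulated DMSO wells for full effect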
Active calls of the source: *; . = no result shown; ! = not active in a repeat.

SMILES	Peg3 prom inh	KKLEB tox	TRAIL sens C8	PPC-1+TRAIL kill	HIF-2a block	CF NFkB block
Cc1cccc(C)c1NC(=O)C(c1ccccc1)N1CCC(c2ccccc2)CC1 (stereo not drawn)	.	.	-6	.	8	.
O=C1c2ccccc2C(Nc2cccnc2)N1Cc1ccc2c(c1)OCO2 (stereo not drawn)	8	-18	1	65*	4	24
COc1ccc(/C=N/NC(=O)c2ccc3ccccc3c2)cc1OS(=O)(=O)c1ccc(NC(C)=O)cc1	62*	-13	-12	21	-14	61*
Cc1noc2ncnc(Sc3ccc(Br)cc3)c12	99*	-5	-2	9	0	29
CC1CCN(C(=O)CCN2C(=O)/C(=C/c3cccs3)SC2=S)CC1	94*	-9	21	.	23	15
COc1ccccc1C(=O)Nc1nc2ccc(S(C)(=O)=O)cc2s1	-116	12	35	25	-215	-39
Oc1cccc(-c2nc3ccccc3s2)c1	-148	-11	48	-15	-107	-8
CC(C)C(=O)NC(c1cccs1)c1cc([N+](=O)[O-])c2cccnc2c1O (stereo not drawn)	56*	-5	38	7	15	9
CC(C)(C)OC(=O)NCCCCCNC(=O)c1[nH]cnc1C(=O)Nc1cc(Br)ccc1F	10	-5	58*	.	-9	6
Cc1ccc(C(=O)N/N=C/c2cccc(OC(=O)/C=C/c3ccco3)c2)cn1	-81	-1	45	24	-29	-5
CN(C)C(=O)c1ccc(-c2cc3onc(-c4ccccc4)c3c(=O)n2C)cc1	-231	-18	22	.	-168	6
O=C(N/N=C/c1ccc(O)cc1)Nc1cccc2nsnc12	32	-38	7	17	-72	69*
Cc1cc(Br)c(NC(=O)CN2CCCC2)c(Br)c1	-96	-12	11	.	-128	9
NS(=O)(=O)c1ccc(N2CCN(C(=O)c3ccco3)CC2)nc1	51*	-3	-7	.	7	14
COc1ccc(-c2nc(N)nc(C)c2-c2ccc(Cl)cc2)c(O)c1	26	-2	2	.	21	7
COc1cc(C(=O)N2CCCCC2c2cc(C(=O)Nc3ccccc3Cl)no2)cc(OC)c1C (stereo not drawn)	17	-15	-6	.	20	4
Oc1ccc(/C=N/Nc2nccnc2Cl)c(O)c1	-8	1	3	36	-131	-4
CN(C)c1nc(-c2ccccn2)nnc1-c1ccccc1	53*	-15	-16	-23	8	19
O=C(Cn1c2ccccc2c(=O)c2ccccc21)N/N=C/c1cc([N+](=O)[O-])ccc1N1CCCCCC1	12	-24	60*	15	14	17
Cc1cc(C)cc(NC(=O)CSc2nnc(-c3ccccc3C)o2)c1	-211	15	13	22	-168	-35
Cc1ccccc1-c1nnc(SCC(=O)Nc2cccnc2Cl)o1	-52	1	64*	.	-30	20
Nc1ccc2ccccc2c1[N+](=O)[O-]	19	-14	-6	.	2	-7
N/C(=N\OC(=O)c1ccc(Cl)cc1)c1ccn[nH]1	-215	-14	83*	.	-46	-3
COc1cccc(C=NNc2nnc(NN=Cc3cccc(OC)c3OC)c3ccccc23)c1OC	-72	-10	80*	.	-207	-15
CCOC(=O)C1(Cc2ccccc2C#N)CCCCC1=O (stereo not drawn)	4	-12	-22	.	1	-8
SMILES	Peg3 prom inh	KKLEB tox	TRAIL sens C8	PPC-1+TRAIL kill	HIF-2a block	CF NFkB block
COc1ccc(C(=O)Nc2ccc3oc(-c4cccnc4)nc3c2)cc1OC	21	-13	-2	2	-5	13
Cc1cccnc1Nc1nc(-c2ccccn2)cs1	-128	5	49*	0	-180	9
Cc1ccc(CCC(=O)NCc2ccccc2)o1	5	-8	-15	.	5	2
COc1ccc(OC[C@@H](O)CNC(=O)c2cccc3c2C(=O)c2ccc(-c4ccc(F)cc4OCc4ccccc4)cc2S3(=O)=O)cc1	5	-2	0	.	7	-12
O=C(O)c1cccc(NC(=O)c2cccc(NC(=O)C3CCCO3)c2)c1 (stereo not drawn)	48	1	-15	34	47*	-20
CCOC(=O)C1(C)CCN1C(=O)c1csnn1 (stereo not drawn)	3	-27	-4	.	15	8
NC(=O)CC(NC(=O)Cc1ccc(Br)cc1)c1ccc(N2CCC(Cc3ccccc3)CC2)c([N+](=O)[O-])c1 (stereo not drawn)	51*	-42	37	-1	12	31
Cc1nc2c(nc1C)C(=O)c1ccccc1C2=O	8	-13	49	.	-5	61*
CC1=C(/C=C/C(C)=C/C=C/C(C)=C/C(=O)Nc2ccc(O)cc2)C(C)(C)CCC1	61*!	-9	80*	.	11	4
C=CCNC(=O)COc1coc(CN2CCN(C(=O)c3ccco3)CC2)cc1=O	15	-12	-13	.	20	5
CC(C)c1ccc([C@@H]2O[C@H](CCc3ccccc3)CC3=C2C(=O)OC(C)(C)O3)cc1	.	.	4	.	4	.
CC(C)c1ccc(-c2nnc(N)s2)cc1	-224	-4	58*	58*	-150	-2
COc1cccc(CNCCc2c[nH]c3ccccc23)c1OCc1ccc(F)cc1	105*	-6	5	36	9	0
CSc1ncnc2ncn(C)c12	-2	-29	-10	.	8	18
CCCCCCCCCCCCC/C=C/[C@@H](O)[C@@H](N)CO	55*	-1	71*	.	6	-8
O=C(CCl)Nc1c(C(=O)Nc2ccc3c(c2)OCCO3)oc2ccccc12	98*	-31	61*	.	-52	20
Cc1ccc(S(=O)(=O)CCC(=O)c2cccc([N+](=O)[O-])c2)cc1	110*	5	-7	.	37	0
CCC(C)c1ccc(NC(=S)NC2CCN(Cc3ccccc3)CC2)cc1 (stereo not drawn)	77*	-1	19	7	12	2
CCCC1NC(=O)c2cc3ccccc3cc2-n2c1nc1ccc(F)cc1c2=O (stereo not drawn)	27	-5	13	.	5	17
COCCCn1c(SCC(=O)Nc2ccc(C)cc2)nc2ccccc2c1=O	21	6	1	.	5	-11
CC(C)S(=O)(=O)N1CCCC(c2cc(C(=O)NCc3ccccc3)no2)C1 (stereo not drawn)	8	-12	13	.	-29	6
O=C(Nc1ccccc1)c1cc(C2COCCN2C(=O)C2CC2)on1 (stereo not drawn)	-10	6	-3	.	-7	-7
COc1ccc(OC(C)C(=O)N(C)Cc2nc(-c3cccc(C)c3)no2)cc1 (stereo not drawn)	24	5	-13	.	11	-11
Cc1ccc(NS(=O)(=O)c2ccc(NC(=O)CN(c3cc([N+](=O)[O-])ccc3C)S(C)(=O)=O)cc2)c(C)c1	50*	25	5	-6	11	-17
